Structures are written as SMILES. Values without a mark were called inactive. Active and inactive are the calls of the source. Cut-off read from the data, not from the text of the source, unless noted: active = inhibition above about 36%; inactive = the rest.

The target in assay [1] is Nuclear receptor coactivator 3 (Homo sapiens) (UniProt Q9Y6Q9). Nature of the assay: NCOA3 GAL4-fusion reporter inhibition – cell-based, luminescence, quadruplicate, confirmation (AID 588792;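 active = mean inhibition over 43.08%, the solvent-only control mean plus 3 SD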;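 note: 0% = DMSO treated cells and 100% = gossypol at 36 µM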). The note with it: HEK293 GAL4-SRC3 luciferase reporter, at 3.6 µM, hits give high values. Background: Reporter assays use an easily measured gene product as a stand-in for the process of interest.

Assay [2] concerns transactivating tegument protein VP16 (Human herpesvirus 1), Gal4-VP16 luciferase reporter. The experiment in a line: repression of VP16-driven luciferase reporter – cell-based, luminescence, high throughput, counter-screen for SRC3 inhibitor project (AID 588794; in the data active = inhibition above about 30%). The note with it: mammalian cells, at 3.6 µM, hits give high values.
The test system of assay [3] is transactivating tegument protein VP16 (Human herpesvirus 1). Nature of the assay: compounds suppressing VP16-driven luciferase signal – cell-based, luminescence, single concentration, counter-screen for SRC2 inhibitor project (AID 652007). As to conditions: cell-based VP16 transactivation luciferase reporter, at 8.9 µM, hits give high values. (In general: The purpose of a counterscreen is to sort out artefacts and off-target activity.)

Assay [4] deals with Nuclear receptor coactivator 2 (Homo sapiens) (UniProt Q15596). The experiment in a line: inhibition of GAL4-SRC2 driven luciferase expression – cell-based, luminescence, HEK293, triplicate, confirmation (AID 652008;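 active = mean inhibition above 46.5%, the solvent-only control mean plus 3 SD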;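 note: 0% = DMSO-treated cells and 100% = Gossypol at 36 µM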). As to conditions: HEK293 GAL4-SRC2 luciferase reporter, at 8.9 µM, hits give high values.
Sequence of Nuclear receptor coactivator 2 (Homo sapiens) (Q15596 whole entry, looked up, the tested form may be a part): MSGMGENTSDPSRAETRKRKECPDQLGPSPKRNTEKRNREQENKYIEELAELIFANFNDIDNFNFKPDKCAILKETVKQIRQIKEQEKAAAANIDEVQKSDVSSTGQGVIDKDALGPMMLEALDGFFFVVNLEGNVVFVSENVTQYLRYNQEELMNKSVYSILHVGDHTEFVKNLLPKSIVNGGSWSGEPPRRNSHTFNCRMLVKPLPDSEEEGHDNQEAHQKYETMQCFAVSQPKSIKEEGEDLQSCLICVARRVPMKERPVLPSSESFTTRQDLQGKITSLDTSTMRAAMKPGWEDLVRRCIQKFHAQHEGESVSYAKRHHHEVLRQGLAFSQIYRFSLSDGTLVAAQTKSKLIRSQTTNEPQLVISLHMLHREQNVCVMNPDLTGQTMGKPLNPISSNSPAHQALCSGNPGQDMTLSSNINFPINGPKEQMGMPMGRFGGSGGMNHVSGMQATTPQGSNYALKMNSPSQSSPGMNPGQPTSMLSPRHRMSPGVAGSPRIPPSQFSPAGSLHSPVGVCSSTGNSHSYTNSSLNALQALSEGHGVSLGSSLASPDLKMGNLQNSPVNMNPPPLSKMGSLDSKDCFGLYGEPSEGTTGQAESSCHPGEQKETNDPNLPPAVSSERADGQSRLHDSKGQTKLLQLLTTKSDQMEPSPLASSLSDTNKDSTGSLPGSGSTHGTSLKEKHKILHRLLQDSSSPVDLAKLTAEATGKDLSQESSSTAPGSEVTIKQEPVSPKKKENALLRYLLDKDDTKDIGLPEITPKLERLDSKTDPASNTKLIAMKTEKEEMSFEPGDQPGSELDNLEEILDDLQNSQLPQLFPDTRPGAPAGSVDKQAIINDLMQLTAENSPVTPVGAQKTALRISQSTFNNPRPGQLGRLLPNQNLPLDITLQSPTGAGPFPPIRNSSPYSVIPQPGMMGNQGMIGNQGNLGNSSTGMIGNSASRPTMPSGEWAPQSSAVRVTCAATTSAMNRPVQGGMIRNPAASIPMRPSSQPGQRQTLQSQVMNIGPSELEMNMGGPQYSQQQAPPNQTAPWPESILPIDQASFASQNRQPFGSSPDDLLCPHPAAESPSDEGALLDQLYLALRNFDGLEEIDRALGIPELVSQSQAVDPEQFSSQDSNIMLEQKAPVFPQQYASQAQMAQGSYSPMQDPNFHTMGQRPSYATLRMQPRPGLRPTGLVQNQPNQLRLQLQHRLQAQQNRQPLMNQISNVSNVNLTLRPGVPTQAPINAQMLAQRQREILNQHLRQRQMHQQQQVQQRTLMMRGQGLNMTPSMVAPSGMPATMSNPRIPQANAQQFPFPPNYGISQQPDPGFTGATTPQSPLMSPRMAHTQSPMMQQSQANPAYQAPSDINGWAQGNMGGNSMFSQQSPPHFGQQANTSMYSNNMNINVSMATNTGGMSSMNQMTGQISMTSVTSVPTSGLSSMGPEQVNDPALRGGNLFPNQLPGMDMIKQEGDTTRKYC

Sequence of Nuclear receptor coactivator 3 (Homo sapiens) (Q9Y6Q9 whole entry, looked up, the tested form may be a part): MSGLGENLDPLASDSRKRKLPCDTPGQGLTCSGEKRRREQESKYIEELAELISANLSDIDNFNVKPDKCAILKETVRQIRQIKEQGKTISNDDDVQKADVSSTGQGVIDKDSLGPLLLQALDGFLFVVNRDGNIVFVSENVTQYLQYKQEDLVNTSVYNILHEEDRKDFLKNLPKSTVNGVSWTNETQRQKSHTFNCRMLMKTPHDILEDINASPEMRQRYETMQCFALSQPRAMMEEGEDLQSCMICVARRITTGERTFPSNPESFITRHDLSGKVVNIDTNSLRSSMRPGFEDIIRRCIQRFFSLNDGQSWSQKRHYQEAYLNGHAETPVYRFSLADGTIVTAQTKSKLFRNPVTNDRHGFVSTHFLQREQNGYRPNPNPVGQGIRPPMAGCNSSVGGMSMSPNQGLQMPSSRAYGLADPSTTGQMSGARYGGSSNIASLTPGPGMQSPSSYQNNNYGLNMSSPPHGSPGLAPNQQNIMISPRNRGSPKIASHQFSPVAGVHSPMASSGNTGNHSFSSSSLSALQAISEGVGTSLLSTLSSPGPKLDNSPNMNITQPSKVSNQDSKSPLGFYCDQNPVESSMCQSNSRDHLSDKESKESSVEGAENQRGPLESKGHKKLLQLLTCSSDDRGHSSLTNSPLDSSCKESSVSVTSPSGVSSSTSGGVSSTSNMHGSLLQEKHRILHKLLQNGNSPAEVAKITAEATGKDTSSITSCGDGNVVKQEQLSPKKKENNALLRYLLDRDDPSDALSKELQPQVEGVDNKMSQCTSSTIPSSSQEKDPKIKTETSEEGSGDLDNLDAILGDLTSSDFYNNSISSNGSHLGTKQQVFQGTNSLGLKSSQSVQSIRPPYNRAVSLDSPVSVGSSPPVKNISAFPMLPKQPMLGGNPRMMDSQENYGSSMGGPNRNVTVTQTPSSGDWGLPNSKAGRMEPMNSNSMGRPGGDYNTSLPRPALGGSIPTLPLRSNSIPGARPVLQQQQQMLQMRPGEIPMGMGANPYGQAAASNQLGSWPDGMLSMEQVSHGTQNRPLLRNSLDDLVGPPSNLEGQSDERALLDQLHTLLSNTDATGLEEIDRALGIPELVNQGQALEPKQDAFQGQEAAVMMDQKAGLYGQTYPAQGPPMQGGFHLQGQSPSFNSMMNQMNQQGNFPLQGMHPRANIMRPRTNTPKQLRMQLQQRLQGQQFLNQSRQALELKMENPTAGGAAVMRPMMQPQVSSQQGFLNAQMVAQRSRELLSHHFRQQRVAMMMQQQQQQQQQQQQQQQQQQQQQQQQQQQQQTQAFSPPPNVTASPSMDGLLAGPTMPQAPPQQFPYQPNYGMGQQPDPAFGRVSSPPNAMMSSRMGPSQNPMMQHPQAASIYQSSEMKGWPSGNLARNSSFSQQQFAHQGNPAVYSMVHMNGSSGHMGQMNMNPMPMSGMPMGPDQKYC

As to `COCC1CCN(C(=O)c2cc(COc3cccc4cnccc34)on2)CC1`, the inhibition – broadly, the change of the read-out against control, counted positive when it falls – is 11.1% in assay [1], 37.7% (active) in assay [2], 3.58% in assay [3] and 43.1% in assay [4].
Consider `CC(=O)Nc1ccc(NC2=C/C(=N/S(=O)(=O)c3cccs3)c3ccccc3C2=O)cc1`, for which the inhibition in assay [1] is 3.29%; in assay [2] it was 9.98%; in assay [3], 9.81%; in assay [4], 49.5% (active).
With `COc1ccc(COC(=O)C2=C(C)NC(=O)NC2c2ccc(OC)cc2)cc1` (stereo not drawn), the inhibition was 11.2% in assay [1], 20.8% in assay [2], 12% in assay [3] and 33% in assay [4].
With `Cc1cccc(CN2CCN(C(=O)CCl)CC2)c1`, the inhibition was 31.7% in assay [1], 18.2% in assay [2], 38% (active) in assay [3] and 33.5% in assay [4].
For `CCCCn1c(CCl)nc2cc(S(=O)(=O)N3CCOCC3)ccc21` the same measures were 71.6% (active), 34.6% (active), 22% and 64.1% (active).
Regarding `Cc1nn(C)cc1C(C)NC(=O)c1cc(COc2cccc3cnccc23)on1` (stereo not drawn), the inhibition in assay [1] was 18.6%; in assay [2] it was 24.9%; in assay [3] it was -5.71%; in assay [4], 33.3%.
Regarding `Cc1ccc(-n2nnnc2Sc2ccc(S(=O)(=O)NCCN(C)C)cc2[N+](=O)[O-])cc1`, the inhibition was 33.8% in assay [1], 35.9% (active) in assay [2], 18.6% in assay [3] and 31.4% in assay [4].
The matching figures for `O=C(c1ccc(F)cc1)C(CN1CCOCC1)c1ccccc1` (stereo not drawn): 44.1% (active), 55.9% (active), 35% and 82.6% (active).
For `CC(C)(C)C(=O)Nc1ccc(C(=O)N/N=C/c2ccccc2OC(=O)c2ccc(Cl)cc2)cc1` the same measures were 27.4%, 7.22%, 6.84% and 35.1%.
For `O=C(N[C@@H](Cc1ccccc1)C(=O)CCl)OCc1ccccc1` the same measures were 31.5%, 40.4% (active), 64.2% (active) and 69.3% (active).
On to `CC(C)N(CC(=O)Nc1ccc(Cl)cc1C(F)(F)F)C(=O)CCl`, for which the inhibition is 44% (active) in assay [1], 35.6% (active) in assay [2], 25.9% in assay [3] and 59.2% (active) in assay [4].
As for `O=C(NCCCn1ccnc1)c1ccc(N2CCCCCC2)c([N+](=O)[O-])c1`, the inhibition in assay [1] was 50.3% (active); in assay [2], -23.6%; in assay [3], 26.9%; in assay [4] it was 54.3% (active).
The matching figures for `COc1ccc(-c2noc(CCC(=O)NCCCN3CCC(Cc4ccccc4)CC3)n2)cc1`: -0.27%, 10.7%, -4.69% and 15.6%.
The matching figures for `CC(C)(C)c1ccc(-c2noc(CCC(=O)Nc3cccnc3)n2)cc1`: 41%, 25.7%, 67.8% (active) and 80.8% (active).
The matching figures for `Cc1ccc(-n2c(C)cc(C(=O)COc3cccnc3[N+](=O)[O-])c2C)cc1`: 34.5%, -10.3%, -23% and 64% (active).
With `Cc1nc([N+](=O)[O-])c(Sc2nc3ccccc3[nH]2)n1Cc1ccccc1`, the inhibition in assay [1] was 16.1%; in assay [2] it was 6.02%; in assay [3], -3.82%; in assay [4], 32.5%.
For `CCOc1ccc(CC(=O)Nc2ccc(NC(=O)c3ccco3)cc2)cc1OCC` the same measures were 64% (active), -14.3%, 7.03% and 41.9%.

The values are drawn from PubChem BioAssay.
